Measurements published in the supplement of paper PMC6555819.

tested on: VDR:RXRa (NR concentration 270 nM, RXRa partner concentration 90 nM); test: PBM binding z-score (relative to random genomic background probes); higher = stronger binding; sequences stand for … in GC…GCGATTGACAGCGTAGAATGAAGG
Experimental: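 Protein-binding microarray (Agilent 4x180K custom design, double-stranded 60-nt probes: 5' GC cap, 34-nt variable region, 24-nt constant primer region; full probe sequence given). Purified or IVT nuclear receptor:RXRα heterodimers (3:1 NR:RXRα, mostly 270:90 nM) or homodimers were incubated for 1 h in PBS with 2% milk and no ligand, then detected with Alexa488 antibodies. Fluorescence from o1-orientation probes (~5 replicates averaged) was converted to z-scores against 500 random hg19 background probes. Variable regions are seed direct-repeat (DR0–DR5) sites, all their single-nucleotide variants and half-site ablations.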

Row | Sequence | PBM binding z-score
1 | CCAACTGGGGCATAAGGTTACCATAAGCCAGCCC | 0.316
2 | GGAACGAGGGCATTAGAGTTGATAGCATGGCGAT | 2.83
3 | CCATACAGGTGAGAAGGTAACTCAGCCTCGATTA | 0.121
4 | ATCTCTAGGTAACCAAGTTCAGTGTATGCCGAAC | 3.91
5 | CAAACTAGGTCAAGAGCTCAAAGTCCGCTTCCCG | 1.29
6 | CCAGACAGGGGAAAGGTAACTCAGTCTGGTACGC | -0.0821
7 | CTGACTGGGGCAAGGTTACCATAACGCACAGCCA | 0.261
8 | AGAATGAGGTTATTAAGATCTGGGAATTGCGGTC | 1.33
9 | ACTTACGGGGCAACGAGGTTATAGCACGCGTATA | 5.28
10 | ATATGTAGGTTACATCCGGGTCACTCAGGCTATG | 3.71
11 | TCGAGTAGGTTAGTCGGCGCATTCAGCCAACATA | -0.0837
12 | TCTTGTAGATCAAGAAGGTTAAGAAAGCCTGAGT | 1.16
13 | CCTATTAGTTGACCATAAGGGCAACAGAAGCTCG | 0.519
14 | CCTACTGGGCCAAGGACATTGATCAGTCAAAGCA | -0.496
15 | CGAACTAGGTCAGAACAGGACAGTAAAGGATGAT | 0.971
16 | GATACAGGGTTAGCTAGAGGCCAGAGTATGGAAA | 0.139
17 | TGTCAAAGTTCAAAGGTAAAGTAAGTATCCACAC | 4.88
18 | TAGCCTAGGTCAGATCGGGCCATTATACGCTATA | 1.6
19 | CCGACTGGGGCAGAAAGGGTACCATACCATCCGG | -0.384
20 | ATACCAAGGTGATCGTGAGGTCATTGATACTAAC | 5.31

Row | Sequence | PBM binding z-score
21 | CCAACTAGGTCAAGGTCAAAGTCGGTTTGTGCCA | 5.14
22 | ACTAGCAGGCCAAGGTTGGGTCACTCAAACAAAG | 0.381
23 | TAGCCTGGGTCATGCGGGCCAGTATAGTGTCGGC | 3.07
24 | CAAACTAGGTCAAAGGTGAAAGTCGAGCCAACCA | 4.04
25 | CAAACTAAGTCACAGAGGTCAAAGTCCGTGCGTA | 6.65
26 | TCTGCTAGGTCAACTATGGTCAGCTAATCTGCTA | 2.12
27 | GCTGCTAGGTGAACTGATGGTCAGCTAAAGCTCG | -0.124
28 | CCGACTGGGGCAGAAAGGTTACCATGCCATCCGG | 0.756
29 | TCTTGTAGATAAACAGGAGGTTAAGAAAGATCGA | 0.873
30 | CAAACTAGGTCACCGGAAGGTCAAAGGCCGCATG | 5.88
31 | CCTACTGGGGCATTCAGAGGTCATTGATCATATG | 4.47
32 | GCATAGAGGTAATACAAGGTGAAAGTCCGATTGT | 0.566
33 | AGTCAAAGTCCACTAGGTAACGTAAGATTCAGCT | -0.0687
34 | TCATATCGGTAAATGCTAGGTGAAAGTCCGATCT | 0.566
35 | GCTGCTAGTTCAGGTTGGTCAGCTAACGGGTACG | 0.0828
36 | TGTCAAAGTACAAAGGTAACGTAAGTATCCACAC | 0.725
37 | CCGACTGGGGCAGAAAAGTTACCATACCATCCGG | -0.576
38 | CTCGAAAGGTCGTGCTCAGGTGAGTCTACCAAAC | 3.35
39 | GCAGACAAGTGAAACGCAGGTAACTCAGGGTGGC | -0.581
40 | TCTGGTAGATCAAGCAGGTTAAGAAAGCCTGAGT | 0.122
